Hits are enriched below; roughly 0.97% of the tested compounds scored in any of these assays.
CtBP-E1A inh = qHTS Assay for Inhibitors of the CtBP/E1A Interaction; activity change, % (test concentration not listed); AlphaScreen GST-E1A/His-CtBP binding, 1536-well; active compounds read low; 0.49% of 340,000 active; AID 651724, 2012
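In 5 uL wells, 23 nL compound meets equimolar GST-E1A and His-CtBP (5X stock 125 nM each) for 2 h, 37 °C. Beads (5X, 50 ug/mL) then 1 h, 37 °C, dark.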
Eya2 inh = qHTS Assay for Inhibitors of the Phosphatase Activity of Eya2 | Protein phosphatase EYA2 (Homo sapiens), O00167 | recombinant Eya2, OMFP fluorescence dephosphorylation (OMFP is methylfluorescein phosphate) | Potency, µM (top dose mostly 76.9 µM), for the others: at the top dose activity, negative = inhibition, hits mostly inhibitors | 0.006% of 330,000 active | AID 488837, 2010; active = well fitted inhibition curve with a large enough effect; inconclusive = small, poorly fitted or top-dose-only effect, or effect the other way; note: potency is the fitted concentration of half-maximal effect
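Eya2 (0.2 uM) preincubated 10 min at ambient with compound, then OMFP substrate added at 50 uM; 10 min reaction in 50 mM HEPES pH 7.5, 50 mM NaCl, 5 uM MgCl2, 0.05% BSA, 1 mM DTT. Fluorescence read at Ex 485/Em 525 nm.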
PI4K2A block = qHTS for small molecular inhibitors of PI4K2A. purified PI4K2A, ADP-Glo luminescence, 1 h; active compounds read low. activity change, negative = inhibition, % at 76.9 µM. 0.13% of 420,000 active. AID 1346378, 2018; in the data active = activity change below about -50%; inconclusive = mostly about -30% to -49%;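 note: -100% = wells without enzyme as full effect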
Target sequence (Q9BTU6 whole entry, looked up): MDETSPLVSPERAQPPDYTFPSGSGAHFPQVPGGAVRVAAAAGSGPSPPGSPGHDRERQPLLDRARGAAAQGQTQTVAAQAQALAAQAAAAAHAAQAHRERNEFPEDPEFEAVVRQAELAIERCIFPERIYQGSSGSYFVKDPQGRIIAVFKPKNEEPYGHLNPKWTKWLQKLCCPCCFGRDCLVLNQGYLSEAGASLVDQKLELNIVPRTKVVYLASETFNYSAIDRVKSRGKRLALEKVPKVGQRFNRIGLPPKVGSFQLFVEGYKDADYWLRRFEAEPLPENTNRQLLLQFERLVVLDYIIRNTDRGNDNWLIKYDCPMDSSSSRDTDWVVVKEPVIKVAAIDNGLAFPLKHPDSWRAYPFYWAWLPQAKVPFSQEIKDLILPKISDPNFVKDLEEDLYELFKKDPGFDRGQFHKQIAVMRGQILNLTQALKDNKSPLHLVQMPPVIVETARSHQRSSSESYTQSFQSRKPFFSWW
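PI4K2A activity was measured by ADP-Glo luminescence: enzyme (4 ug/mL stock) and phosphatidylinositol (1.2 mM stock) in Tris pH 7.5/MgCl2/EGTA/Triton X-100 buffer were reacted with ATP (300 microM stock) for one hour at ambient temperature.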
CCT modulator = High-Throughput Screening for Modulators of Cytosolic Chaperonin Activity; purified chaperonin ATPase assay, HTRF ADP detection, 30 min; activity change, % (test concentration not listed), hits read low; 0.3% of 360,000 active; in the data active = activity change below about -30%
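TRiC at 40 or 20 nM final (batch-dependent) in 30 mM Tris pH 7.4, 100 mM KCl, 5 mM MgCl2, 1 mM DTT, with compound at single 76 uM and 10 uM ATP, 30 min at 37 deg C. ADP detected by HTRF Transcreener, 665/615 ratio.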
Six1-Eya2 inh = qHTS Assay for Inhibitors of the Six1/Eya2 Interaction; Homeobox protein SIX1 (Homo sapiens) + Protein phosphatase EYA2 (Homo sapiens), …; AlphaScreen GST-Six1/His-Eya2 binding, biochemical; active compounds read low; activity change, % (test concentration not listed); 0.56% of 360,000 active; AID 651725, 2012
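Homogeneous AlphaScreen proximity assay pairing GST-Six1 with His-tagged Eya2 (added as 5X mix: 250 nM and 500 nM) in 50 mM Tris pH 8.0, 300 mM NaCl, 1 mM TCEP. Glutathione donor and nickel acceptor beads; 1 h, 37 °C, dark.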
* = called active by the depositor; u = inconclusive; x = no result given. Cut-off read from the data, not from the text of the source, unless noted: active = activity change below about -65%; inconclusive = mostly about -30% to -63%; inactive = weaker than that. Unless noted, % is set by controls: 0 for no effect and ±100 for the full control effect.

SMILES | CtBP-E1A inh | Eya2 inh | PI4K2A block | CCT modulator | Six1-Eya2 inh
COc1ccc2oc(=O)c(-c3cn4c(n3)sc3cc(F)ccc34)cc2c1 | x | x | 5 | x | x
O=C1C(=Cc2ccc(F)cc2)CCc2ccccc21 | 0 | x | -73* | 0 | 15
COc1cc([N+](=O)[O-])cc(/C=N/NC(=O)CSc2nnc(-c3ccccc3)n2C)c1O | -13 | -16% | 5 | 2 | -14
Oc1ccc(CNc2ccccc2Br)c2cccnc12 | x | x | -5 | x | x
CC(N)c1csc(Nc2nccc(C(F)(F)F)n2)n1 (configuration not stated) | u | x | -8 | 0 | u
Cc1ccc(S(=O)(=O)N2CCCC(C(=O)NCCN3CCC(Cc4ccccc4)CC3)C2)cc1 (configuration not stated) | x | x | 2 | x | x
Cc1ccc2nc(-c3ccc(SCC(=O)O)nc3)[nH]c2c1 | -18 | -11% | -17 | -1 | -12
CC(=O)NC1C(=O)N(CCN2CCOCC2)c2ccc(Cl)cc21 (configuration not stated) | -8 | 25% | -4 | -30* | -24
COc1cccc(N=Nc2ccc3cccnc3c2O)c1 | x | 9% | u | -1 | -91*
N#C/C(=C1/SC[C@@H](c2ccc(Cl)cc2Cl)S1)n1ccnc1 | x | x | -10 | x | x
O=C(CN1C(=O)C2CCCCC2C1=O)Nc1nc(-c2ccccn2)cs1 (configuration not stated) | -84* | 6% | 7 | -1 | -84*
COC(=O)C1CCN(c2nc3ccccc3nc2C(C#N)C(=O)OCC(C)C)CC1 (configuration not stated) | 7 | -6% | 1 | -40* | -1
Cn1nccc1C(=O)N/N=C/c1c(O)ccc2ccccc12 | -83* | u | 5 | 1 | -87*
CC1CCN(S(=O)(=O)c2ccc(Cl)cc2)CC1 | 12 | -4% | 2 | -43* | 12
O=C(c1ccccc1)c1ccccn1 | 7 | 7% | -1 | 0 | -2
Cc1csc(NC(=O)CSc2ccc(-c3ccccn3)nn2)n1 | x | -2% | -11 | 1 | -86*
O=C(O)c1cccc2cc(-c3ccccc3)oc(=O)c12 | 4 | -13% | -6 | 0 | 9
c1ccc2sc(-c3ccc4c(c3)OCO4)nc2c1 | 28 | -10% | -68* | -1 | 42
O=C(Nc1ccccc1C(=O)NC(Cc1ccc(O)cc1)C(=O)O)c1ccccc1 (configuration not stated) | 3 | 7% | -2 | -36* | 12
COc1ccc(Cn2c(N)c(C#N)c3nc4ccccc4nc32)cc1OC | -23 | -10% | -27 | 1 | -16
Cc1ccc(OCc2nc(-c3ccccn3)no2)cc1 | -8 | 7% | -4 | -2 | -9
COC(=O)c1cc(S(=O)(=O)NCC2CCN(Cc3ccccc3F)CC2)c[nH]1 | x | -1% | -4 | 0 | 4
CC[C@]12c3[nH]c4cc(-c5ccco5)ccc4c3CCN1C(=O)[C@@H](CC(=O)NCCC1=CCCCC1)C[C@@H]2C(=O)N1CCN(C(=O)c2ccco2)CC1 | 7 | -3% | -53* | 2 | -1
CCOc1ccc(NC(=O)CN(C)C(=O)C2CC(=O)N(c3cccc(SC)c3)C2)cc1OCC (configuration not stated) | -72* | x | 0 | -5 | -65*
Fc1ccc(NCc2ccccc2-c2nnc(-c3ccccc3Cl)o2)cc1 | x | x | -2 | x | x
SMILES | CtBP-E1A inh | Eya2 inh | PI4K2A block | CCT modulator | Six1-Eya2 inh
COc1ccc(CNC(=O)CCC2N=C3c4ccccc4N=C(SCc4ccc(F)cc4)N3C2=O)cc1 (configuration not stated) | x | x | 2 | x | x
O=C(Cn1cc(C(F)(F)F)ccc1=O)N/N=C/c1ccc(O)cc1 | 8 | -1% | 8 | -39* | 0
Cc1cccc(NC2=C/C(=N/S(=O)(=O)c3cccs3)c3ccccc3C2=O)c1 | u | -4% | -2 | 0 | -23
COc1cccc(-c2nc3nc(C)cc(C)n3c2Nc2c(C)cccc2C)c1 | 0 | x | -2 | 1 | -4
C[C@@H]1C[C@H]2[C@@H]3CCC4=CC(=O)C=C[C@]4(C)[C@@]3(F)[C@@H](O)C[C@]2(C)[C@@]1(O)C(=O)COC(=O)c1ccncc1 | x | x | -1 | x | x
COc1cccc(-c2cnc3c(NC=O)cc(-c4ccc(O)c(OC)c4)cn23)c1 | -71* | x | -9 | -1 | u
COc1ccc(NC(=O)Nc2nnc(SCC(=O)Nc3cccc(C)c3C)s2)cc1 | x | x | -3 | x | x
CCCCCC/C=N/Nc1nnc(Cc2ccc(OC)c(OC)c2)c(=O)[nH]1 | u | -11% | 4 | 1 | -74*
